From PubChem BioAssay (Tox21)
Inconclusive results are not listed. Activity calls are given as the source filed them. Unless noted, calls come from the whole dose curve.

What was measured:
[1] = Nuclear factor erythroid 2-related factor 2/antioxidant responsive element (Nrf2/ARE) small molecule agonists: qHTS cell viability counter screen in human keratinocytes (AID 1919968; active = well fitted curve in the direction sought with a large enough effect in the repeat runs; an effect the other way counts as inactive or inconclusive; note: nearly all actives have a fitted effect of over 55% in size)
In short: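 Cells of the KeratinoSens line were plated at 1,500 per well and left for 5 h before compound transfer from DMSO stocks. After a 23 h incubation (37 C, 5% CO2), CellTiter-Fluor was added. Signal was taken as fluorescence intensity 1 h later.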

[2] = Nuclear factor erythroid 2-related factor 2/antioxidant responsive element (Nrf2/ARE) small molecule agonists: luciferase reporter gene qHTS assay in human keratinocytes (AID 1919969); note: nearly all actives have a fitted effect of over 35% in size; note: potency is the fitted concentration of half-maximal effect
[3] = biological target: Gonadotropin-releasing hormone receptor (Homo sapiens) (UniProt P30968); assay: Human gonadotropin-releasing hormone receptor (GnRHR) small molecule agonists, calcium flux assay in GnRHR-HEK293 cells (AID 1920063); note: nearly all actives have a fitted effect of over 35% in size
In short: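 Compounds dissolved in DMSO are pin-transferred onto dye-loaded GnRHR-HEK293 cells, which were seeded 18 h before at 37 C/5% CO2. Calcium signal is read as fluorescence intensity at 1 s intervals for 3 min.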

[4] = biological target: KiSS-1 receptor (Homo sapiens) (UniProt Q969F8); assay: Human kisspeptin (KISS1R) small molecule agonists, calcium flux assay in KISS1R-HEK293 cells (AID 1920064; active = well fitted curve in the direction sought with a large enough effect in the repeat runs; an effect the other way counts as inactive or inconclusive)
In short: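 Cell line: HEK293, stable human KISS1R. Dye loading 1 h at 37 C after 18 h culture. Read: kinetic fluorescence, 480/540 nm, 3 min at 1 s intervals.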

[5] = G protein-coupled receptor (GPCR) small molecule agonists, calcium flux assay: HEK293 wild type cell line counter screen (AID 1920065)
In short: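 Tox21 10K compounds, 15 concentrations each in triplicate, pin-transferred in DMSO onto dye-loaded cells; kinetic read at 480/540 nm for 3 min, 1 s intervals.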

[6] = p53 small molecule agonists, cell-based qHTS assay with human liver microsomes (AID 1963577)
In short: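 Cells carrying a p53-responsive bla reporter were rested 5 h (37 C, 5% CO2) before compound transfer. Human liver microsomes plus NADPH, 0.5 mg/mL final apiece, supplied metabolism during the 16 h 37 C exposure.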

[7] = p53 small molecule agonists, cell-based qHTS assay with rat liver microsomes (AID 1963578)
In short: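 Fluorescence from a beta-lactamase reporter under a p53 response element was measured after cells had been incubated 16 h at 37 C with test compound and rat liver microsomes plus NADPH (0.5 mg/mL final each).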

[8] = p53 small molecule agonists, cell-based qHTS assay with human liver microsomes: qHTS cell viability counter screen (AID 1963579); note: nearly all actives have a fitted effect of over 45% in size
In short: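 Seed p53RE-bla cells at 4,000 per well; incubate 5 h at 37 C; add compound, human liver microsomes and NADPH; incubate 16 h at 37 C; add CellTiter-Glo; after 30 min at room temperature, read luminescence.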

[9] = p53 small molecule agonists, cell-based qHTS assay with rat liver microsomes: qHTS cell viability counter screen (AID 1963580); note: nearly all actives have a fitted effect of over 45% in size
In short: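 Rat liver microsome (0.5 mg/mL final) and NADPH (0.5 mg/mL final) co-incubation with compounds for 16 h at 37 C on HCT-116 p53RE-bla cells; cytotoxicity taken from intracellular ATP luminescence.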

[10] = p53 small molecule agonists, cell-based qHTS assay: qHTS cell viability counter screen (AID 1963581); note: nearly all actives have a fitted effect of over 45% in size
In short: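 ATP content measured by luminescence in HCT-116 p53RE-bla cells treated 16 h at 37 C, same wells as the reporter screen.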

[11] = p53 small molecule agonists, cell-based qHTS assay (AID 1963582; active = well fitted activation curve with a large enough effect in the signal ratio in the repeat runs, not every such curve was filed as active; the % refers to the signal ratio)
In short: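 16 h compound exposure (37 C) of p53 response element–bla cells, preceded by 5 h recovery at 37 C/5% CO2; read-out via LiveBLAzer B/G FRET substrate, 2 h RT, fluorescence intensity.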

[12] = biological target: 5-hydroxytryptamine receptor 2A (Homo sapiens) (UniProt P28223); assay: 5-hydroxytryptamine receptor 2A (HTR2A) small molecule antagonists, cell-based qHTS assay (AID 1963586); note: nearly all actives have a fitted effect of over 45% in size
In short: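 CHO cells stably expressing human HTR2A were plated for 18 h at 37 C, then loaded with calcium dye for 1 h. Compounds were preincubated 5 min at room temperature before DOI (4 nM solution) was added. Kinetic fluorescence was read for 3 min.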

[13] = biological target: 5-hydroxytryptamine receptor 2A (Homo sapiens) (UniProt P28223); assay: 5-hydroxytryptamine receptor 2A (HTR2A) small molecule agonists, cell-based qHTS assay (AID 1963587); note: nearly all actives have a fitted effect of over 30% in size
In short: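 Kinetic calcium-flux fluorescence (2 min, 1 sec intervals) after compound addition in agonist mode. HTR2A-CHO cells were cultured 18 h, then dye-loaded 1 h at 37 C.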

[14] = biological target: Muscarinic acetylcholine receptor M1 (Homo sapiens) (UniProt P11229); assay: Cholinergic receptor muscarinic 1 (CHRM1) small molecule antagonists, cell-based qHTS assay (AID 1963588); note: nearly all actives have a fitted effect of over 40% in size
In short: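 Compounds were tested at 15 concentrations in three independent runs. Dye-loaded CHRM1-CHO cells were exposed 5 min at room temperature before stimulation by acetylcholine added at 50nM. Intracellular calcium was read kinetically on FDSS for 3 min.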

[15] = biological target: Muscarinic acetylcholine receptor M1 (Homo sapiens) (UniProt P11229); assay: Cholinergic receptor muscarinic 1 (CHRM1) small molecule agonists, cell-based qHTS assay (AID 1963589); note: nearly all actives have a fitted effect of over 35% in size
In short: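 Homogeneous fluorescence calcium flux, agonist mode. Human M1-expressing CHO cells; compound dosed at 15 concentrations, three independent runs; signal sampled every 1 sec.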

[16] = cAMP Responsive Elements (CRE) small molecule agonists, cell-based qHTS assay (AID 1963590)
In short: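 HEK 293T cells stably bearing CRE-bla were plated at 2,000 cells per well and rested 18 h. Compounds, positive controls or DMSO were added for 3 h at 37 C. LiveBLAzer B/G substrate was then loaded for 2 h at room temperature.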

[17] = cAMP Responsive Elements (CRE) small molecule antagonists, cell-based qHTS assay (AID 1963591; active = well fitted inhibition curve with a large enough effect in the signal ratio in the repeat runs, not every such curve was filed as active; the % refers to the signal ratio)
In short: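 First, CRE-bla HEK293T cells settled 18 h at 37 C. Next, compound and 0.25 uM final NKH477 were applied for 3 h. Last, LiveBLAzer B/G substrate was loaded for 2 h at room temperature.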

[18] = biological target: Beta-2 adrenergic receptor (Homo sapiens) (UniProt P07550); assay: Adrenergic beta2 receptor (ADRB2) small molecule antagonists, cell-based qHTS assay (AID 1963592); note: nearly all actives have a fitted effect of over 50% in size; note: potency is the fitted concentration of half-maximal effect
In short: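 Assay format: CHO-ADRB2 cells, 18-20hr seeding at 37C/5% CO2, then compound plus 1nM isoproterenol agonist mix for 0.5hr RT. Homogeneous time-resolved fluorescence cAMP detection after 1hr, expressed as 665/615 nm ratio.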

[19] = biological target: D(2) dopamine receptor (Homo sapiens) (UniProt P14416); assay: Dopamine D2 receptor (DRD2) small molecule agonists, cell-based qHTS assay (AID 1963594); note: nearly all actives have a fitted effect of over 35% in size
In short: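 cAMP accumulation in DRD2-HEK293 cells measured by HTRF after 1 h detection; compounds added 10 min before NKH477 (200nM […]) forskolin-analogue stimulation, 30 min at room temperature, with Ro20-1724 present at 0.1 mM final.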

[20] = biological target: D(2) dopamine receptor (Homo sapiens) (UniProt P14416); assay: Dopamine D2 receptor (DRD2) small molecule antagonists, cell-based qHTS assay (AID 1963595; active = well fitted inhibition curve with a large enough effect in the signal ratio in the repeat runs, with a control signal flat; the % refers to the signal ratio)
In short: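 Readout: HTRF cAMP, cAMP-d2 competing with cellular cAMP for anti-cAMP cryptate, read after 1 h. Cells: DRD2-HEK293. Conditions: 0.1 mM Ro20-1724, 12 nM quinpirole, 200 nM NKH477, 30 min RT.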

Measured: Potency

Chain of Beta-2 adrenergic receptor (Homo sapiens) (P07550 whole entry, looked up): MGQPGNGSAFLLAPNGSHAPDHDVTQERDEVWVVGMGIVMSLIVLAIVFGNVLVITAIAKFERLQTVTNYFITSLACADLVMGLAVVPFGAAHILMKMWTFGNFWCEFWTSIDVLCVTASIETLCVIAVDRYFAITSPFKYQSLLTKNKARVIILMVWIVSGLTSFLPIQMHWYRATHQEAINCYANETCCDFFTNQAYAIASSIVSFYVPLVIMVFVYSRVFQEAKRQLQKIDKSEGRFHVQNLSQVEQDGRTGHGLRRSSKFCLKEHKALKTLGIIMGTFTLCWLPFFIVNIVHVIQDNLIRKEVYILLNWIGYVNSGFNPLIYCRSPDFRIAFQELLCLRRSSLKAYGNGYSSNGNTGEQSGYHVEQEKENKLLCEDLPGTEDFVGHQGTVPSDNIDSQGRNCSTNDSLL
Chain of 5-hydroxytryptamine receptor 2A (Homo sapiens) (P28223 whole entry, looked up): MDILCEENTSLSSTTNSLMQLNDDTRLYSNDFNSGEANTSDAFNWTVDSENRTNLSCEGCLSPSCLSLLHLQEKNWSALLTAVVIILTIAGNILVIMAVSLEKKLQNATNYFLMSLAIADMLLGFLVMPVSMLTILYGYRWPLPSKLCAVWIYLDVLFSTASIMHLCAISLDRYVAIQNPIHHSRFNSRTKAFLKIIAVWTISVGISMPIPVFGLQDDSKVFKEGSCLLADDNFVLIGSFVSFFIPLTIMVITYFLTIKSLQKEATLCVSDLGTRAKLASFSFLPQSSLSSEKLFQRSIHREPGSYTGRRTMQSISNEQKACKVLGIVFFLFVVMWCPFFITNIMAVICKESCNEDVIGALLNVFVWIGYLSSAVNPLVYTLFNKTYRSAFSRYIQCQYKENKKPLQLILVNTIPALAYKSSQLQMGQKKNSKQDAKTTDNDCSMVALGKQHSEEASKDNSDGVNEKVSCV
Chain of Gonadotropin-releasing hormone receptor (Homo sapiens) (P30968 whole entry, looked up): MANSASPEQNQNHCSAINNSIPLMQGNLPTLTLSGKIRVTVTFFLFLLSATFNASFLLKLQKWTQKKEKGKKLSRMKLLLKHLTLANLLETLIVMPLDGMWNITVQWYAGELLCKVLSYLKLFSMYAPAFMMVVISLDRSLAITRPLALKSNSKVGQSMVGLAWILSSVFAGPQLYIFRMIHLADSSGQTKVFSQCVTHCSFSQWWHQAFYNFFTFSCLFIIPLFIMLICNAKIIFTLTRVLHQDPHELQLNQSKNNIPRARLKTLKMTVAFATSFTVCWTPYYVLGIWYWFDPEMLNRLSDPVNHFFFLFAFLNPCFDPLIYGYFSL
Chain of KiSS-1 receptor (Homo sapiens) (Q969F8 whole entry, looked up): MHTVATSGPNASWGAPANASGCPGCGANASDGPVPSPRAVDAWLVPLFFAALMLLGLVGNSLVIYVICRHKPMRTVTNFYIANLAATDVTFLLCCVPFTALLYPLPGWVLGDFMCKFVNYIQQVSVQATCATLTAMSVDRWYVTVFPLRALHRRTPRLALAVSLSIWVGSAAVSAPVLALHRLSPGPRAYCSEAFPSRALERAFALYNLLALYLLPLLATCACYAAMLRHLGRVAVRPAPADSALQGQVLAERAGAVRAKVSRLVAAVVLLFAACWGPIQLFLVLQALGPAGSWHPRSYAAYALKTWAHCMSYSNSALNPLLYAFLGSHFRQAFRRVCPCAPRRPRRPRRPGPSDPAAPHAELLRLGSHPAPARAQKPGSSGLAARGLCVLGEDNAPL
Chain of Muscarinic acetylcholine receptor M1 (Homo sapiens) (P11229 whole entry, looked up): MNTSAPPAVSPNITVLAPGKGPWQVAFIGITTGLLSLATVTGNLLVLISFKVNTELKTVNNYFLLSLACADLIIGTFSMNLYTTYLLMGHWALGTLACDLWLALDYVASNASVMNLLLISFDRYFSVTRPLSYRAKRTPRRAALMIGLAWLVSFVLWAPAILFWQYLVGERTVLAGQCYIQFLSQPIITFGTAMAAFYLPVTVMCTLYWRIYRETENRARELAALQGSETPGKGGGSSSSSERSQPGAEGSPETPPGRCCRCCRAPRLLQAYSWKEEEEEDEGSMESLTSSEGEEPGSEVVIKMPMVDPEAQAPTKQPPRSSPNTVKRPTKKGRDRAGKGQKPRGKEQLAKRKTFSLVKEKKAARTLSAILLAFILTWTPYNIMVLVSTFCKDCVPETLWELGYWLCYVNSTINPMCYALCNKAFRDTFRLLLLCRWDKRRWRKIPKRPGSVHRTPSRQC
Chain of D(2) dopamine receptor (Homo sapiens) (P14416 whole entry, looked up): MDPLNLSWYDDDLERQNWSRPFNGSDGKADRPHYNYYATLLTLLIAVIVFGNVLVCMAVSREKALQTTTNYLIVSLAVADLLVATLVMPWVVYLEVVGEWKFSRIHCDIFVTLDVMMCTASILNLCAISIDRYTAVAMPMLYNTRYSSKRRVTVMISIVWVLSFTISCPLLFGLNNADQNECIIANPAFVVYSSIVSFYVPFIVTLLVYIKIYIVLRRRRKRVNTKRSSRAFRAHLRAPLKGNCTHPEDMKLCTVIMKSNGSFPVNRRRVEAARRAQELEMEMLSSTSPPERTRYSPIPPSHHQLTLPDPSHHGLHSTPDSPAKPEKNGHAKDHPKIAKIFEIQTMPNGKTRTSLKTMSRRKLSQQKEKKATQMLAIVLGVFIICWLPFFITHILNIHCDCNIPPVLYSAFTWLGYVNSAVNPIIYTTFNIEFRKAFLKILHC

O=C(O[C@@H]1Cc2c(O)cc(O)cc2O[C@@H]1c1cc(O)c(O)c(O)c1)c1cc(O)c(O)c(O)c1
not listed: [20]
inactive: all other assays above

CC(C)c1ccc(C=O)cc1
not listed: [20]
inactive: all other assays above

O=[N+]([O-])c1ccc(F)cc1F
inactive: all assays above

O=C(O[C@@H](C(=O)O)[C@@H](OC(=O)c1ccccc1)C(=O)O)c1ccccc1
inactive: all assays above

CC(=O)N(O)CCCCCNC(=O)CCC(=O)N(O)CCCCCNC(=O)CCC(=O)N(O)CCCCCN
inactive: all assays above

CCCCCCOC(=O)c1ccccc1O
inactive: all assays above

CC(=O)S[C@H](C(=O)N[C@H]1Cc2ccccc2[C@H]2CCC[C@@H](C(=O)O)N2C1=O)C(C)C
inactive: all assays above

CC(C)(C)NCC(O)COc1ccccc1OCC1CCCO1 (configuration not stated)
active: [18] 0.0266 µM
not listed: [20]
inactive: all other assays above

COc1ccccc1NC(=O)CC(C)=O
inactive: all assays above

CC(C)(C)C(=O)C1C(=O)c2ccccc2C1=O
inactive: all assays above

CNC(=O)NC
inactive: all assays above

O=C(O)C[C@H](NC(=O)OCc1ccccc1)C(=O)O
inactive: all assays above

C=C(C)C(=O)OCCCCCCCCCCCCC
inactive: all assays above

Oc1ccc(O)c2c(O)cccc12
inactive: all assays above

C=CC(=O)CCCCC
inactive: all assays above

Brc1cc(Br)cc(Br)c1
inactive: all assays above

O=C(O)c1ccccc1[N+](=O)[O-]
inactive: all assays above

CC(C)OC(=O)CCCCC(=O)OC(C)C
inactive: all assays above

CC(C)(C)c1ccc(C(=O)CCCCl)cc1
active: [2] 23.7 µM
inactive: all other assays above

CC(C)[C@@H]1CC[C@@H](C)CC1=O
inactive: all assays above

CC[C@H](C)[C@H](N)C(=O)O
inactive: all assays above

CCC(COC(=O)CCS)(COC(=O)CCS)COC(=O)CCS
inactive: all assays above

CC(C)N=C=NC(C)C
inactive: all assays above

O=C(/C=C/c1ccccc1)OCc1ccccc1
inactive: all assays above

CCCCC(CC)COCCO (configuration not stated)
inactive: all assays above

CC(C)CC(=O)O
inactive: all assays above

CCC(CO)(CO)CO
inactive: all assays above

CC(=O)c1ccccc1O
inactive: all assays above

C=C(C)C(=O)OCCCCCCOC(=O)C(=C)C
inactive: all assays above

Cc1ccc2c(c1)OCC(=O)CO2
inactive: all assays above
